Laboratory results: PubChem BioAssay (NCATS)
Several values for one entry are separate records, joined by “and”; a condition that tells them apart may be missing. Equal values may be shown once. Results filed as inconclusive are left out. A call without a number means that no potency is given here. Activity calls are given as the source filed them. Unless noted, the call rests on the fitted dose curve; in most records, active means well fitted curve in the direction sought with a large enough effect; inconclusive means small, poorly fitted or top-dose-only effect, or another doubt; inactive means no such curve, though single readings can be large; an effect the other way counts as inactive or inconclusive.

What was measured:
[1] = Primary qHTS for inhibitors of nuclear receptor binding SET domain protein 2 (NSD2) in an isogenic RCH-ACV NSD2 p.E1099K mutant (9B) (AID 1645876); further: nearly all actives have a fitted effect of over 70% in size; further: potency means the concentration at half of the fitted maximal effect
[2] = Primary qHTS for inhibitors of nuclear receptor binding SET domain protein 2 (NSD2) in an RCH-ACV wild type WT cells (2C) (AID 1645877); further: nearly all actives have a fitted effect of over 70% in size; further: potency means the concentration at half of the fitted maximal effect
[3] = NCATS anti-infectives library activity on HEK293 viability as a counter-qHTS vs the C. elegans viability qHTS (AID 1745854); further: potency means the concentration at half of the fitted maximal effect
Procedure, shortened: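 HEK293 cells, 1500 per well, exposed 24 hr at 37C in 5% CO2 to compounds in a 1:5 titration, up to 41.7 uM final. Viability read as CellTiter-Glo luminescence after 10 min at room temperature.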

[4] = target: Glutathione peroxidase 1 (Homo sapiens) (UniProt P07203); assay: Primary qHTS Assay for Inhibitors of Recombinant Selenoprotein Glutathione Peroxidase 1 (GPX1) (AID 1845191); further: nearly all actives have a fitted effect of over 65% in size
Procedure, shortened: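 GR-coupled assay: compounds preincubated 30 min at room temperature with GPX1, then reaction started with CHP; final 10 nM GPX1, 1 mM GSH, 0.5 mM CHP, 0.5 mM NADPH, 100 nM GR, 0.01% BSA, pH 7.5 Tris buffer. NADPH fluorescence (340/450 nm) read at 0 and 15 min.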

[5] = target: Phospholipid hydroperoxide glutathione peroxidase GPX4 (Homo sapiens) (UniProt P36969); assay: Primary qHTS Assay for Inhibitors of Recombinant Selenoprotein Glutathione Peroxidase 4 (GPX4) (AID 1845192); further: nearly all actives have a fitted effect of over 65% in size
Procedure, shortened: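 GR-coupled assay: recombinant GPX4 preincubated 30 min with compound at room temperature; final 200 nM GPX4, 1 mM GSH, 0.5 mM cumene hydroperoxide, 0.5 mM NADPH, 100 nM GR, 0.01% BSA, pH 7.5 Tris. NADPH fluorescence (340/450 nm) read at 0 and 15 min.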

[6] = target: Luciferin 4-monooxygenase (Photinus pyralis) (UniProt P08659); assay: Primary firefly luciferase (FLuc) qHTS assay for identification of artifact compounds. (AID 1845220); further: nearly all actives have a fitted effect of over 60% in size
Procedure, shortened: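 Enzymatic FLuc inhibition assay: compounds pre-exposed to luciferin/ATP (10 uM each) for 15 min, then purified P. pyralis enzyme at 10 nM added. Read-out: luminescence at 5 min.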

[7] = Primary fluorescence-based thiol-reactive (MSTI) qHTS assay for identification of artifact compounds. (AID 1845221);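 further: thiol-reactive compounds lower the probe fluorescence signal; nearly all actives have a fitted effect of over 65% in size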
Procedure, shortened: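 Curve-fitted percent inhibition (4-parameter Hill) derived from fluorescence, Ex 525/Em 598 nm, scaled with Acetyl-MSTI and MSTI; 1 h incubation at room temperature.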

[8] = target: Cytochrome P450 2C9 (Homo sapiens) (UniProt P11712); assay: Cytochrome P450 family 2 subfamily C member 9 (CYP2C9) small molecule antagonists: luciferase biochemical (cell-free) qHTS assay (AID 1645842; active means well fitted curve in the direction sought with a large enough effect in the repeat runs; an effect the other way counts as inactive or inconclusive; further: nearly all actives have a fitted effect of over 55% in size; further: potency means the concentration at half of the fitted maximal effect)
Procedure, shortened: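 Luminescence, after 20 min with luciferin detection reagent, reflected CYP2C9 turnover during a 1 h NADPH-driven reaction at 37C. Enzyme-substrate mix contained 0.4% bovine serum albumin and was preincubated with compound 10 min at room temperature.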

[9] = target: Catechol O-methyltransferase (Homo sapiens) (UniProt P21964); assay: Confirmatory Screen for Target Class Profiling of Small Molecule Inhibitors of Methyltransferases (AID 1745852); conditions: MTase-Glo luminescence, SAH detection, recombinant enzyme; measured here: COMT max response; stronger effect = lower value
[10] = target: Guanidinoacetate N-methyltransferase (Homo sapiens) (UniProt Q14353); assay: as above; conditions: activity change, negative = inhibition: at 57.3 µM (top of the series)
[11] = target: Nicotinamide N-methyltransferase (Homo sapiens) (UniProt P40261); assay: as above; conditions: MTase-Glo luminescence, SAH detection, recombinant enzyme; measured here: NNMT max response; stronger effect = lower value
[12] = target: Phenylethanolamine N-methyltransferase (Homo sapiens) (UniProt P11086); assay: as above; conditions: MTase-Glo luminescence, SAH detection, recombinant enzyme; measured here: PNMT max response; stronger effect = lower value
[13] = NCATS anti-infectives library activity on the primary C. elegans qHTS viability assay (AID 1745855; calls by dose curve; further: potency means the concentration at half of the fitted maximal effect)
Procedure, shortened: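 Viability is taken from GFP fluorescence of PE254-GFP-FLuc C. elegans imaged by laser cytometry over 7 days. Ten L1 worms per well grow at 21 °C on TOP10 E. coli capsules with titrated compound; levamisole marks toxicity.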

[14] = target: N-terminal Xaa-Pro-Lys N-methyltransferase 1 (Homo sapiens) (UniProt Q9BV86); assay: Confirmatory qHTS for Inhibitors of N-terminal methyltransferase 1 (NTMT1): MTaseGlo Assay (AID 1645874); conditions: NTMT1 enzyme, MTase-Glo SAH luminescence; further: potency means the concentration at half of the fitted maximal effect; nearly all actives have a fitted effect of over 65% in size
Procedure, shortened: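 qHTS format: NTMT1 125 nM, SAM 100 uM, peptide SPKRIA 1 uM final; 15 min compound preincubation, 30 min reaction at room temperature. MTase-Glo luminescence.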

Phospholipid hydroperoxide glutathione peroxidase GPX4 (Homo sapiens), sequence (P36969 whole entry, looked up): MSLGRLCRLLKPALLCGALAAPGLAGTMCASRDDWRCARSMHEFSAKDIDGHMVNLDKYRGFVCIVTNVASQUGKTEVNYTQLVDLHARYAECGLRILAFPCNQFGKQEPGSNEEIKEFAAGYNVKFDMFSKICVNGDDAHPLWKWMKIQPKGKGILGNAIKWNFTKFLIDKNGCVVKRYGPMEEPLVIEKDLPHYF
Glutathione peroxidase 1 (Homo sapiens), sequence (P07203 whole entry, looked up): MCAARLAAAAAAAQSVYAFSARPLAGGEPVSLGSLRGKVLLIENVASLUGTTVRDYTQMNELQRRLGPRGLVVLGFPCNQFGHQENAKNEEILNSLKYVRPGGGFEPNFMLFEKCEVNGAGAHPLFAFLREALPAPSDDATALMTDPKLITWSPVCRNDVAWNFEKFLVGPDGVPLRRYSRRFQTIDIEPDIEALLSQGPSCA
Cytochrome P450 2C9 (Homo sapiens), sequence (P11712 whole entry, looked up): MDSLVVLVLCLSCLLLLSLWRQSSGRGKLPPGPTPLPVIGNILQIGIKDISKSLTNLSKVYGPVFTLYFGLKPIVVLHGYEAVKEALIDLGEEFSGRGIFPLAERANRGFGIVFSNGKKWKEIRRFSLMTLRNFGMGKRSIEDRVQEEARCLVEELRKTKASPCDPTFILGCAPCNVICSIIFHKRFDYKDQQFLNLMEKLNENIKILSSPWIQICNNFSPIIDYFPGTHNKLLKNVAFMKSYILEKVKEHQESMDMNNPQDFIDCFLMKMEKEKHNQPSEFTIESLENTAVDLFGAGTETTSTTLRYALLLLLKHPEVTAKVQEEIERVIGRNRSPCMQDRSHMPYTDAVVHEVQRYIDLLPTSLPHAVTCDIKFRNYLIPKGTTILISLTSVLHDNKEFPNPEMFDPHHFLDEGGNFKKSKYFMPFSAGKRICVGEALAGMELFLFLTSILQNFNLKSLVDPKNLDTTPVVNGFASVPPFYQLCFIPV
Phenylethanolamine N-methyltransferase (Homo sapiens), sequence (P11086 whole entry, looked up): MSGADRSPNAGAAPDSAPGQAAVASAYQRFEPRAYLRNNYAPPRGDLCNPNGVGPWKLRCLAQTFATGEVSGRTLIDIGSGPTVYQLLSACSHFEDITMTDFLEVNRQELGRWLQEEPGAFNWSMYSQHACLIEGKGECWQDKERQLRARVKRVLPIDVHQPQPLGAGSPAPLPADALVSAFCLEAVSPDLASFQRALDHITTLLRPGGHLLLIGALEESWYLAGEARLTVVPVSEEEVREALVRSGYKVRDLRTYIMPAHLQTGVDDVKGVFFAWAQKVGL
N-terminal Xaa-Pro-Lys N-methyltransferase 1 (Homo sapiens), sequence (Q9BV86 whole entry, looked up): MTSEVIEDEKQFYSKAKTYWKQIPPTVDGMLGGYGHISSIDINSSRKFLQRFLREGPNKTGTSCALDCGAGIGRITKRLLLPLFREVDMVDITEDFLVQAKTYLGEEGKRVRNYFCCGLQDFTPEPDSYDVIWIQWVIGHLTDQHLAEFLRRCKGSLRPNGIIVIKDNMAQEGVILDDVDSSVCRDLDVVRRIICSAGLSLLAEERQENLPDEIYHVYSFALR
Nicotinamide N-methyltransferase (Homo sapiens), sequence (P40261 whole entry, looked up): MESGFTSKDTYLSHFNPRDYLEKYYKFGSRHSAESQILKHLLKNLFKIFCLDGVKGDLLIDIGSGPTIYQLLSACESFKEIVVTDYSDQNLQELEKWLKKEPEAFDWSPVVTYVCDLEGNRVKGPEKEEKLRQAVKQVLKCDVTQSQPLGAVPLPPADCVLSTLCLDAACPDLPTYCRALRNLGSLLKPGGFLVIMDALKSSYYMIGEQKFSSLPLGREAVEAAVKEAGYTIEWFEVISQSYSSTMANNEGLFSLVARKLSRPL
Catechol O-methyltransferase (Homo sapiens), sequence (P21964 whole entry, looked up): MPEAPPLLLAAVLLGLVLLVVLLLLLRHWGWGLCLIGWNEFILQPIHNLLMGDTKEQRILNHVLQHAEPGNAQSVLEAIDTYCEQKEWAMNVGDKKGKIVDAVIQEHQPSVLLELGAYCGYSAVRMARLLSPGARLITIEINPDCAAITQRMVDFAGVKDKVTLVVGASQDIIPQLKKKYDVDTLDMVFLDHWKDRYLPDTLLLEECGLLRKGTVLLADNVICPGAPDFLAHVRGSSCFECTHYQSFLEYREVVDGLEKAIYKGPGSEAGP

## Nc1ccc(C(=O)Nc2cccc(-c3nc(N4CCOCC4)c4oc5ncccc5c4n3)c2)cn1
[1]
  Potency: 1.15 µM (active) and 1.48 µM (active)
[2]
  Potency: 1.29 µM (active) and 1.05 µM (active)
[3]
  Potency: inactive
[4]
  Potency: inactive
[5]
  Potency: inactive
[6]
  Potency: inactive
[7]
  Potency: inactive

## Cc1cncc2cccc(S(=O)(=O)N3CCCN(C(=O)CN)C[C@@H]3C)c12
[8]
  Potency: 19 µM (active)
[4]
  Potency: inactive
[5]
  Potency: inactive
[6]
  Potency: inactive
[7]
  Potency: inactive

## Cn1cc(-c2ccc3ncc(Cc4ccc5ncccc5c4)n3n2)cn1
[8]
  Potency: 0.756 µM (active)
[4]
  Potency: inactive
[6]
  Potency: inactive
[7]
  Potency: inactive

## c1ccc(CNc2nc(NCc3ccccc3)c3ccccc3n2)cc1
[1]
  Potency: 5.9 µM (active)
[2]
  Potency: 5.9 µM (active)
[3]
  Potency: 22.4 µM (active)
[4]
  Potency: inactive
[5]
  Potency: inactive

## C[C@H](NC(=O)Cc1cc(F)cc(F)c1)C(=O)N[C@H](C(=O)OC(C)(C)C)c1ccccc1
[1]
  Potency: inactive
[2]
  Potency: inactive
[3]
  Potency: inactive
[4]
  Potency: inactive
[5]
  Potency: inactive

## c1cncc(CN2CCC(n3ncc4c(N5CCOCC5)nc(-c5ccc6[nH]ccc6c5)nc43)CC2)c1
[8]
  Potency: 1.9 µM (active)
[1]
  Potency: 916 nM (active) and 833 nM (active)
[4]
  Potency: inactive
[5]
  Potency: inactive
[6]
  Potency: inactive
[7]
  Potency: inactive

## O=S(=O)(O)CCSSCCS(=O)(=O)O
[1]
  Potency: inactive
[2]
  Potency: inactive
[4]
  Potency: inactive

## CC(=O)NC(CS)C(=O)O (centres undefined)
[1]
  Potency: inactive
[2]
  Potency: inactive

## CC(C)(N)c1ccc(-c2nc3ccccc3nc2-c2ccccc2)cc1
[8]
  Potency: 13.5 µM (active)
[1]
  Potency: 16.3 µM (active)
[6]
  Potency: inactive
[7]
  Potency: inactive

## Cc1ccc(O)c(C(CCN(C(C)C)C(C)C)c2ccccc2)c1 (centres undefined)
[1]
  Potency: inactive
[2]
  Potency: inactive

## CCOC(=O)[C@@H](N)Cc1ccc(-c2cc(O[C@H](c3ccc(Cl)cc3-n3ccc(C)n3)C(F)(F)F)nc(N)n2)cc1
[8]
  Potency: 6.01 µM (active)
[2]
  Potency: 23.5 µM (active)
[9]
  activity: -0.461%
[10]
  activity change, negative = inhibition: 0%
[11]
  activity: -31.8%
[12]
  activity: -6.64%
[4]
  Potency: inactive
[5]
  Potency: inactive
[6]
  Potency: inactive
[7]
  Potency: inactive

## CCCCCCCCCCCCCCCC(=O)OC[C@@H](NC(=O)C(Cl)Cl)[C@H](O)c1ccc([N+](=O)[O-])cc1
[8]
  Potency: 3.01 µM (active)
[4]
  Potency: inactive
[5]
  Potency: inactive

## Cc1ccc(-n2[nH]c(C)c(N=Nc3cccc(-c4cccc(C(=O)O)c4)c3O)c2=O)cc1C
[8]
  Potency: inactive
[4]
  Potency: inactive
[5]
  Potency: inactive

## N[C@H]1CN(c2c(F)cc3c(=O)c(C(=O)O)cn(C4C[C@@H]4F)c3c2Cl)CC12CC2 (some centres undefined)
[8]
  Potency: inactive
[4]
  Potency: inactive
[6]
  Potency: inactive
[7]
  Potency: inactive

## N=c1ccn2c(n1)O[C@H]1[C@@H](O)[C@@H](CO)O[C@H]12
[1]
  Potency: 0.0209 µM (active)
[2]
  Potency: 0.0235 µM (active)

## Oc1ccc([C@@H]2Oc3ccc(O)cc3[C@@H]3CCC[C@@H]32)cc1
[8]
  Potency: inactive
[1]
  Potency: 8.33 µM (active)
[4]
  Potency: inactive
[5]
  Potency: inactive
[6]
  Potency: inactive
[7]
  Potency: inactive

## COc1ccc(C[C@@H](C)[C@@H](C)Cc2ccc(OC)c(OC)c2)cc1OC
[8]
  Potency: 3.01 µM (active)
[4]
  Potency: inactive
[5]
  Potency: inactive

## O=C(Nc1nnc(-c2ccco2)o1)c1cc(-c2ccccc2)nc2ccccc12
[1]
  Potency: 18.6 µM (active)
[2]
  Potency: 13.2 µM (active)
[4]
  Potency: inactive

## CCNC(=O)Nc1ccc(-c2nc3c(c(N4CCOC[C@H]4C)n2)CCN(C2COC2)C3)cc1
[1]
  Potency: 0.731 µM (active)
[2]
  Potency: 1.3 µM (active)

## CC(C)n1cnc2c(NCCc3ccc(O)cc3)nc(-c3csc4ccccc34)nc21
[8]
  Potency: 2.68 µM (active)
[1]
  Potency: 20.5 µM (active)
[5]
  Potency: inactive
[6]
  Potency: inactive
[7]
  Potency: inactive

## COc1ccc2c(c1OC)C(=O)OC2[C@H]1c2c(cc3c(c2OC)OCO3)CCN1C (some centres undefined)
[1]
  Potency: 20.9 µM (active)
[2]
  Potency: 23.5 µM (active)

## Cn1cnc2c(F)c(Nc3ccc(Br)cc3F)c(C(=O)NOCCO)cc21
[8]
  Potency: 9.52 µM (active)
[4]
  Potency: inactive
[5]
  Potency: inactive
[6]
  Potency: inactive
[7]
  Potency: inactive

## CC(C)C[C@H](NC(=O)[C@@H](NC(=O)c1cccc(-c2ccccc2)n1)[C@@H](C)O)B(O)O
[1]
  Potency: 29 nM (active) and 32.3 nM (active)
[2]
  Potency: 18.3 nM (active) and 22.9 nM (active)
[3]
  Potency: inactive
[13]
  Potency: 2.05 µM (active)
[4]
  Potency: inactive
[5]
  Potency: inactive
[6]
  Potency: inactive
[7]
  Potency: inactive

## O=C(O)c1ccc(Nc2ncc3c(n2)-c2ccc(Cl)cc2C(c2c(F)cccc2F)=NC3)cc1
[8]
  Potency: 21.3 µM (active)
[1]
  Potency: 258 nM (active) and 742 nM (active)
[4]
  Potency: inactive
[5]
  Potency: inactive
[6]
  Potency: inactive
[7]
  Potency: inactive

## COc1cc(C(C)C)c(Oc2cnc(NC(CO)CO)nc2N)cc1I
[8]
  Potency: 12 µM (active)
[1]
  Potency: inactive
[5]
  Potency: inactive

## C[C@H](NC(=O)[C@@H](O)c1cc(F)cc(F)c1)C(=O)N[C@@H]1C(=O)N(C)c2ccccc2-c2ccccc21
[1]
  Potency: inactive
[2]
  Potency: inactive
[3]
  Potency: inactive
[13]
  Potency: 0.365 µM (active)
[4]
  Potency: inactive
[5]
  Potency: inactive

## Oc1cc2c(cc1O)C1c3ccc(O)c(O)c3OCC1(O)C2 (centres undefined)
[8]
  Potency: 21.3 µM (active)
[4]
  Potency: inactive
[5]
  Potency: inactive

## CN1CCCN(C(=O)c2cccc(-c3ccc(C=C4C(=O)Nc5ccc(Cl)cc54)o3)c2)CC1
[14]
  Potency: 9.16 µM (active)
[1]
  Potency: 0.206 µM (active)
